# Results published in PubChem BioAssay (Tox21).
# Where “and” joins values, the source holds several entries; their conditions need not be identical. Equal values may be shown once. Results filed as inconclusive are left out. A call without a number means that no potency is given here. The source holds several records for some structures; these can differ, active in one and inactive in another. Calls of active or inactive are those of the source. Unless noted, calls follow the shape of the dose curve; as a rule, active = well fitted curve in the direction sought with a large enough effect in the repeat runs; inconclusive = weak or mixed curves; inactive = no such curve, though single readings can be large; an effect the other way counts as inactive or inconclusive.
# How the values were obtained:
# [1] = qHTS assay to identify small molecule agonists of the hypoxia (HIF-1) signaling pathway - cell viability counter screen (AID 1224844; calls by dose curve; also: nearly all actives have a fitted effect of over 50% in size)
# Outline: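 Cytotoxicity measured by CellTiter-Glo ATP luminescence in the wells also read for beta-lactamase signal. Cells were HRE-bla ME-180 (2,000/well, 0.5% dialyzed FBS), exposed to compounds for 17 h at 37C.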
# [2] = qHTS assay to identify small molecule agonists of H2AX (AID 1224845; active = well fitted activation curve with a large enough effect in the signal ratio in the repeat runs, not every such curve was filed as active; the % refers to the signal ratio)
# Outline: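 Phospho-H2AX Ser139 measured by HTRF (ex 320 nm; em 665 and 620 nm) after 24 hr antibody incubation. Compounds, 15 concentrations, 0.76% DMSO, were applied to CHO-K1 cells for 3hr at 37C before lysis.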
# [3] = qHTS assay to identify small molecule agonists of the hypoxia (HIF-1) signaling pathway (AID 1224846; active = well fitted activation curve with a large enough effect in the signal ratio in the repeat runs, not every such curve was filed as active; the % refers to the signal ratio)
# Outline: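 Compounds added to ME-180 cells carrying hypoxia-response-element beta-lactamase reporter (0.5% dialyzed FBS, 5 h preplating), 17 h at 37C; agonist activity detected by CCF4-AM B/G FRET read-out.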
# [4] = qHTS assay to identify small molecule agonists of H2AX - cell viability counter screen (AID 1224847; calls by dose curve; also: top concentration of the series differs between compounds; nearly all actives have a fitted effect of over 30% in size)
# Outline: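 Compounds tested at 15 concentrations were incubated 3 hr at 37C with wild-type CHO-K1 cells; cellular ATP-based luminescence (CellTiter-Glo) indicated viability.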
# [5] = qHTS assay to identify small molecule antagonists of the estrogen related receptor (ERR) signaling pathway from Tox21 library (AID 1224848); also: nearly all actives have a fitted effect of over 50% in size; also: potency is read from the fitted curve at half-maximal effect
# Outline: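 ERR cell line, 2,000 cells/well. 6 h settle, then compound (DMSO) added; 18 h at 37 C; ONE-Glo luminescence after 30 min RT.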
# [6] = qHTS assay to identify small molecule agonists of the estrogen related receptor (ERR) signaling pathway from Tox21 library (AID 1224849; calls by dose curve; also: nearly all actives have a fitted effect of over 15% in size); details: ERR reporter cell line, ONE-Glo luciferase, 18 h
# Outline: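 Luminescent agonist read-out (One-Glo, 30-minute room-temperature incubation) following 18-hour compound treatment at 37 C of the ERR cell line, which had been plated 6 hours before dosing.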
# [7] = qHTS RealTime-Glo MT Cell Viability Assay in HepG2 cells - 24 hour (AID 1224867); also: nearly all actives have a fitted effect of over 50% in size
# Outline: (§1)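 HepG2 cells (600/well) were dispensed with RealTime-Glo reagents, incubated 5 h at 37 °C, then treated with compounds in DMSO for up to 40 h. Nonlytic NanoLuc luminescence reflecting viable cells was read at each stated time point.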
# [8] = qHTS RealTime-Glo MT Cell Viability Assay in HEK293 cells - 32 hour (AID 1224868); also: nearly all actives have a fitted effect of over 50% in size; also: potency is read from the fitted curve at half-maximal effect
# Outline: (§2)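 HEK293 cells seeded with NanoLuc/prosubstrate reagent, rested 5 h at 37 C, then dosed and kept at 37 C up to 40 h. Nonlytic real-time luminescence from viable cells read at 0, 8, 16, 24, 32 and 40 h.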
# [9] = A CellTox Green Cytotoxicity Assay to monitor cytotoxicity in HEK293 cells - 0 hour (AID 1224869); also: nearly all actives have a fitted effect of over 50% in size
# Outline: (§3)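 Fluorescence from a DNA-binding dye excluded by viable cells was measured repeatedly in the same HEK293 wells (600 cells/well) during continuous compound exposure at 37 C. Each assay gives one read point: 0, 8, 16, 24, 32 or 40 h.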
# [10] = qHTS RealTime-Glo MT Cell Viability Assay in HepG2 cells - 40 hour (AID 1224870); also: nearly all actives have a fitted effect of over 50% in size
# Outline: (§4)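 Real-time viability: cells seeded at 600 per well together with NanoLuc and cell-permeant prosubstrate, compounds added after 5 h incubation. Luminescence tracked at 0, 8, 16, 24, 32 and 40 h of exposure.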
# [11] = A CellTox Green Cytotoxicity Assay to monitor cytotoxicity in HEK293 cells - 40 hour (AID 1224871); also: nearly all actives have a fitted effect of over 45% in size; also: potency is read from the fitted curve at half-maximal effect
# Outline: as §3
# [12] = qHTS RealTime-Glo MT Cell Viability Assay in HEK293 cells - 16 hour (AID 1224872); also: nearly all actives have a fitted effect of over 50% in size; also: potency is read from the fitted curve at half-maximal effect
# Outline: as §2
# [13] = qHTS RealTime-Glo MT Cell Viability Assay in HepG2 cells - 8 hour (AID 1224873); also: nearly all actives have a fitted effect of over 55% in size
# Outline: as §4
# [14] = qHTS RealTime-Glo MT Cell Viability Assay in HEK293 cells - 40 hour (AID 1224874); details: RealTime-Glo luminescence; max response: stronger effect = lower value; also: nearly all actives have a fitted effect of over 50% in size; also: potency is read from the fitted curve at half-maximal effect
# Outline: (§5)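 Luminescence, which tracks viable cell number through reduction of the prosubstrate to a NanoLuc substrate, was read over continuous 37 C culture. Cells (600/well) were premixed with reagent and rested 5 h before 23 nL of compound in DMSO was pinned.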
# [15] = A CellTox Green Cytotoxicity Assay to monitor cytotoxicity in HEK293 cells - 24 hour (AID 1224875); also: nearly all actives have a fitted effect of over 45% in size
# Outline: as §3
# [16] = A CellTox Green Cytotoxicity Assay to monitor cytotoxicity in HepG2 cells - 16 hour (AID 1224876); also: nearly all actives have a fitted effect of over 45% in size
# Outline: (§6)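 Real-time cytotoxicity: fluorescence of a cell-impermeant cyanine dye binding DNA of dead HepG2 cells, measured repeatedly (0–40 h) during compound exposure at 37 C. Cells seeded 600/well with reagent, dosed after 5 h.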
# [17] = qHTS RealTime-Glo MT Cell Viability Assay in HepG2 cells - 32 hour (AID 1224877); also: nearly all actives have a fitted effect of over 55% in size
# Outline: as §1
# [18] = A CellTox Green Cytotoxicity Assay to monitor cytotoxicity in HepG2 cells - 24 hour (AID 1224878); also: nearly all actives have a fitted effect of over 45% in size
# Outline: as §6
# [19] = A CellTox Green Cytotoxicity Assay to monitor cytotoxicity in HepG2 cells - 40 hour (AID 1224879); also: nearly all actives have a fitted effect of over 40% in size
# Outline: as §6
# [20] = qHTS RealTime-Glo MT Cell Viability Assay in HEK293 cells - 0 hour (AID 1224880)
# Outline: as §5
compound,measurement,setting,value
Cc1cccc(C)c1,Potency,[1],inactive
same,Potency,[2],inactive
same,outcome,[3],inactive
same,Potency,[4],inactive
same,Potency,[5],inactive
same,"activity change, positive = activation",[6]; at 92.4 µM (top of the series),-11.8% (inactive) and 5.13% (inactive)
same,Potency,[7],inactive
same,Potency,[8],inactive
same,Potency,[9],inactive
same,Potency,[10],inactive
same,Potency,[11],inactive
same,Potency,[12],inactive
same,Potency,[13],inactive
same,max response,[14],-11.1% (inactive) and -3.52% (inactive) and 0.116% (inactive)
same,Potency,[15],inactive
same,Potency,[16],inactive
same,Potency,[17],inactive
same,Potency,[18],inactive
same,Potency,[19],inactive
same,Potency,[20],inactive
O=C1NS(=O)(=O)c2ccccc21,Potency,[1],inactive
same,Potency,[2],inactive
same,outcome,[3],inactive
same,Potency,[4],inactive
same,Potency,[7],inactive
same,Potency,[8],inactive
same,Potency,[9],inactive
same,Potency,[10],inactive
same,Potency,[11],inactive
same,Potency,[12],inactive
same,Potency,[13],inactive
same,max response,[14],5.75% (inactive) [middle of 5 runs]
same,Potency,[15],inactive
same,Potency,[16],inactive
same,Potency,[17],inactive
same,Potency,[18],inactive
same,Potency,[19],inactive
same,Potency,[20],inactive
NS(=O)(=O)O,Potency,[1],inactive
same,Potency,[2],inactive
same,outcome,[3],inactive
same,Potency,[4],inactive
same,Potency,[7],inactive
same,Potency,[9],inactive
same,Potency,[10],inactive
same,Potency,[11],inactive
same,Potency,[12],inactive
same,Potency,[13],inactive
same,max response,[14],0.202% (inactive) [middle of 4 runs]
same,Potency,[15],inactive
same,Potency,[16],inactive
same,Potency,[17],inactive
same,Potency,[18],inactive
same,Potency,[19],inactive
same,Potency,[20],inactive
NC1CCCCC1,Potency,[1],inactive
same,Potency,[2],inactive
same,outcome,[3],inactive
same,Potency,[4],inactive
same,Potency,[7],inactive
same,Potency,[8],inactive
same,Potency,[9],inactive
same,Potency,[10],inactive
same,Potency,[11],inactive
same,Potency,[12],inactive
same,Potency,[13],inactive
same,max response,[14],1.81% (inactive) [middle of 4 runs]
same,Potency,[15],inactive
same,Potency,[16],inactive
same,Potency,[17],inactive
same,Potency,[18],inactive
same,Potency,[19],inactive
same,Potency,[20],inactive
OC[C@H]1O[C@H](O[C@]2(CCl)O[C@H](CCl)[C@@H](O)[C@@H]2O)[C@H](O)[C@@H](O)[C@H]1Cl,Potency,[1],inactive
same,Potency,[2],inactive
same,outcome,[3],inactive
same,Potency,[4],inactive
same,Potency,[7],inactive
same,Potency,[8],inactive
same,Potency,[9],inactive
same,Potency,[10],inactive
same,Potency,[11],inactive
same,Potency,[12],inactive
same,Potency,[13],inactive
same,max response,[14],-6.96% (inactive) and 4.96% (inactive) and 1.17% (inactive)
same,Potency,[15],inactive
same,Potency,[16],inactive
same,Potency,[17],inactive
same,Potency,[18],inactive
same,Potency,[19],inactive
same,Potency,[20],inactive
O=c1[nH]cnc2c1ncn2[C@H]1CC[C@@H](CO)O1,Potency,[1],inactive
same,Potency,[2],inactive
same,outcome,[3],inactive
same,Potency,[4],inactive
same,Potency,[5],inactive
same,"activity change, positive = activation",[6]; at 42.5 µM (top of the series),4.94% (inactive)
same,"activity change, positive = activation",[6]; at 92.4 µM (top of the series),7.43% (inactive) and 1.63% (inactive)
same,Potency,[7],inactive
same,Potency,[8],inactive
same,Potency,[9],inactive
same,Potency,[10],inactive
same,Potency,[11],inactive
same,Potency,[12],inactive
same,Potency,[13],inactive
same,max response,[14],9.2% (inactive) and 0.925% (inactive) and -0.369% (inactive)
same,Potency,[15],inactive
same,Potency,[16],inactive
same,Potency,[17],inactive
same,Potency,[18],inactive
same,Potency,[19],inactive
same,Potency,[20],inactive
Cc1ncc([N+](=O)[O-])n1C,Potency,[1],inactive
same,Potency,[2],inactive
same,outcome,[3],inactive
same,Potency,[4],inactive
same,Potency,[5],inactive
same,"activity change, positive = activation",[6]; at 42.5 µM (top of the series),5.13% (inactive)
same,"activity change, positive = activation",[6]; at 92.4 µM (top of the series),5.9% (inactive) and -0.499% (inactive)
same,Potency,[7],inactive
same,Potency,[9],inactive
same,Potency,[10],inactive
same,Potency,[11],inactive
same,Potency,[12],inactive
same,Potency,[13],inactive
same,max response,[14],6.42% (inactive) and -0.882% (inactive) and 0.401% (inactive)
same,Potency,[15],inactive
same,Potency,[16],inactive
same,Potency,[17],inactive
same,Potency,[18],inactive
same,Potency,[19],inactive
same,Potency,[20],inactive
Cn1c(=O)c2c(ncn2C)n(C)c1=O,Potency,[1],inactive
same,Potency,[2],inactive
same,outcome,[3],inactive
same,Potency,[4],inactive
same,Potency,[5],61.9 µM (active) and inactive
same,"activity change, positive = activation",[6]; at 42.5 µM (top of the series),0.592% (inactive)
same,"activity change, positive = activation",[6]; at 92.4 µM (top of the series),-33.2% (inactive) and 0.518% (inactive)
same,Potency,[7],inactive
same,Potency,[8],inactive
same,Potency,[9],inactive
same,Potency,[10],inactive
same,Potency,[11],inactive
same,Potency,[12],inactive
same,Potency,[13],inactive
same,max response,[14],-15% (inactive) and -0.566% (inactive) and 6.55% (inactive)
same,Potency,[15],inactive
same,Potency,[16],inactive
same,Potency,[17],inactive
same,Potency,[18],inactive
same,Potency,[19],inactive
same,Potency,[20],inactive
CCCC[P+](CCCC)(CCCC)CCCC,Potency,[1],inactive
same,Potency,[2],inactive
same,outcome,[3],inactive
same,Potency,[4],inactive
same,Potency,[7],inactive
same,Potency,[8],19.4 µM (active) and 15.8 µM (active) and 3.89 µM (active)
same,Potency,[9],inactive
same,Potency,[10],inactive
same,Potency,[11],inactive
same,Potency,[12],21.8 µM (active)
same,Potency,[13],inactive
same,Potency,[14],21.8 µM (active) and 17.7 µM (active) and 4.36 µM (active)
same,Potency,[15],inactive
same,Potency,[16],inactive
same,Potency,[17],inactive
same,Potency,[18],inactive
same,Potency,[19],inactive
same,Potency,[20],inactive
CC1(C)O[C@@H]2C[C@H]3[C@@H]4CCC5=CC(=O)C=C[C@]5(C)[C@@]4(F)[C@@H](O)C[C@]3(C)[C@]2(C(=O)CO)O1,Potency,[1],inactive
same,Potency,[2],inactive
same,outcome,[3],inactive
same,Potency,[4],inactive
same,Potency,[5],inactive
same,"activity change, positive = activation",[6]; at 42.5 µM (top of the series),-6.5% (inactive)
same,"activity change, positive = activation",[6]; at 92.4 µM (top of the series),-23.9% (inactive) and -13.8% (inactive)
same,Potency,[7],inactive
same,Potency,[8],inactive
same,Potency,[9],inactive
same,Potency,[10],inactive
same,Potency,[11],inactive and 9.52 µM (active)
same,Potency,[12],inactive
same,Potency,[13],inactive
same,max response,[14],-22.1% (inactive) and -11.6% (inactive) and -2.14% (inactive)
same,Potency,[16],inactive
same,Potency,[17],inactive
same,Potency,[18],inactive
same,Potency,[19],inactive
same,Potency,[20],inactive
